Only some compounds are listed: those with a hit (about 2.5% of all), similar ones and a draw of the others.
D2 ag-1 = HTS Assay for Allosteric Agonists of the Human D2 Dopamine Receptor: Primary Screen for Agonists; activation, % at 2 µM; HEK293 T-REx D2 cells, calcium flux agonist mode; D(2) dopamine receptor (Homo sapiens), P14416; AID 485358, 2010; 0.53% of 340,000 active;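 active means activation over 3 SD above normal in the single-dose calcium agonist read, cut at about 30% in these data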
Target sequence (P14416 whole entry, looked up): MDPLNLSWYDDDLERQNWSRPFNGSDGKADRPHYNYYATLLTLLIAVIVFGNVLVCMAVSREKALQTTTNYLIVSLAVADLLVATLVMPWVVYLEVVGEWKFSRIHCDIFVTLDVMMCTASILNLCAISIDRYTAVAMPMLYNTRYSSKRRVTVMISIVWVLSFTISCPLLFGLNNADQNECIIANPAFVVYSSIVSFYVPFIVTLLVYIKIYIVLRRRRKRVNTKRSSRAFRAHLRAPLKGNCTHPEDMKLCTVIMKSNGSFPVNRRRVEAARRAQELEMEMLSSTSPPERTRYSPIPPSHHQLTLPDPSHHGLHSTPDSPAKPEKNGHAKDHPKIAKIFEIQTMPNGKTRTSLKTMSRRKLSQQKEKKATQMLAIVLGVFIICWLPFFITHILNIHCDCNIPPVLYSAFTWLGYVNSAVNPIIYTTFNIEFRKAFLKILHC
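HEK293 Trex D2 cells, tetracycline-induced, o/n 30 C 5% CO2; no-wash Ca dye, RT 30–90 min; 10-cycle baseline, 23 nl cpd added, kinetic Ca read 180 s; agonist hits = positive Ca response.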
Apoferritin bind = qHTS Assay for Identification of Novel General Anesthetics. Ferritin light chain (Equus caballus), P02791. apoferritin/1-aminoanthracene competitive binding, fluorescence. Potency, µM (highest dose often 77.5 µM), usual class: inhibitors. 0.074% of 350,000 active. AID 485281, 2010; active means well fitted inhibition curve with a large enough effect; inconclusive means small, poorly fitted or top-dose-only effect; inactive means no such curve, though single readings can be large or run the other way; further: nearly all actives have a fitted effect of over 20% in size
Target sequence (P02791 2-175 limits assumed): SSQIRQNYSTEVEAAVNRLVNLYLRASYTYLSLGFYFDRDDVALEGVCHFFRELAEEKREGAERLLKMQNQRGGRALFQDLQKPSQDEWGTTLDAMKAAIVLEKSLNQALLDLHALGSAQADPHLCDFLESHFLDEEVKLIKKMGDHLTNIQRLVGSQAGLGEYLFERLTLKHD
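Concentration-response curves derived by four-parameter Hill fitting of normalized fluorescence, where compounds displaced 1-AMA from 10 uM horse apoferritin following a brief 10 min room-temperature incubation; propofol titration acted as positive control.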
D2 PAM-1 = HTS Assay for Positive Allosteric Modulators of the Human D2 Dopamine Receptor: Primary Screen for Potentiators; potentiation, % at 10 µM; D(2) dopamine receptor (Homo sapiens), P14416; 0.34% of 340,000 active; HEK293 T-REx D2, calcium flux, EC20 dopamine potentiation;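 active means potentiation over 3 SD above the plate norm, cut at about 30% in these data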
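Tetracycline-induced HEK293 T-REx cells force-coupled to calcium signalling expressed D2; compounds were pin-added after a 10 s baseline, read kinetically 180 s, then an EC20 dopamine challenge followed with a further 180 s calcium read.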
D2 PAM-2 = Beta-Arrestin HTS for Positive Allosteric Modulators of the Human D2 Dopamine Receptor: Potentiators; DiscoveRx D2 beta-arrestin cells, luminescence, 90 min; 100% = 57 uM dopamine signal; potentiation, % (concentration not given with the values); 0.23% of 360,000 active; AID 624464, 2012; in the data active means potentiation above about 50%; inconclusive means mostly about 30% to 49%
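D2 cells co-treated with compound plus 50 nM dopamine (EC20) for 90 min at 37 deg C to detect potentiation. Beta-arrestin recruitment was read as enzyme-fragment luminescence after 1 h at ambient temperature. Full response was set by 57 uM dopamine.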
D2 ag-2 = Beta-Arrestin HTS for Positive Allosteric Modulators of the Human D2 Dopamine Receptor: Agonists; 0.084% of 360,000 active; DiscoveRx PathHunter D2 beta-arrestin, luminescence, 90 min; 100% = 57 uM dopamine signal; activation, % (no concentration beside the values); in the data active means activation above about 40%; inconclusive means between about 15% and that limit
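Agonist mode: compounds alone added to overnight-plated D2 PathHunter cells for 90 min at 37 C, with 57 uM final dopamine (EC100) defining full response. Beta-arrestin recruitment detected by chemiluminescent reagent, read after 1 h at ambient temperature.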
D2 antagonist = HTS Assay for Allosteric Antagonists of the Human D2 Dopamine Receptor: Primary Screen for Antagonists. D(2) dopamine receptor (Homo sapiens), P14416. HEK293 TREx D2 cells, calcium flux, dopamine EC80. inhibition, % at 10 µM. 2% of 340,000 active. AID 485344, 2010; in the data active means inhibition above about 30%; inactive means below that, where a call was filed
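Read-out: kinetic calcium fluorescence (1 cycle/s) in inducible HEK293 T-REx D2 cells after an EC80 dopamine addition that followed 180 s compound preincubation. Loss of the dopamine response indicates antagonism.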
Of the large screens only hits and unclear results are named; the others gave an inactive call.

CC(=O)c1c(O)c2ccccc2n(C)c1=O	none
COc1ccc(N(CC(=O)Nc2ccc3c(c2)OCO3)S(=O)(=O)c2ccc(C)cc2)cc1OC	D2 antagonist 54
O=C(O)c1ccc2nc(-c3ccco3)c(-c3ccco3)nc2c1	none
N/C(Cc1ccc([N+](=O)[O-])cc1)=N\OC(=O)c1ccco1	D2 ag-2 53 (no result: D2 ag-1, D2 PAM-1, D2 antagonist)
Cc1ccc(C2=NN(C(=O)CSc3nnnn3C)C(c3ccco3)C2)cc1 (configuration not stated)	D2 antagonist 42.8 (no result: Apoferritin bind)
N/C(=N\OC(=O)c1cccs1)c1ccc(Cl)cc1	D2 PAM-2 inconclusive, D2 ag-2 50
COc1cc2c(C)nc(C)c(C#N)c2cc1OC	D2 PAM-1 38.9
CC(=O)c1cc(-c2ccc(F)cc2)n(CC(=O)NC(C)c2ccccc2)c1C (configuration not stated)	none (no result: D2 PAM-2, D2 ag-2, D2 antagonist)
COc1ccc(Cl)cc1NC(=O)CSc1nnc(COc2ccccc2)n1N	D2 antagonist 54
CC(C)CN1C(=O)c2ccc(C(=O)NCc3ccccn3)cc2C1=O	none
CCCn1nnc(NC(=O)c2ccco2)n1	none
CCN(CCCNc1ncnc2nc[nH]c12)c1cccc(C)c1	none
O=C1NC[C@H](c2ccccc2)OC(=O)[C@@H](Cc2ccc(F)cc2)C/C=C\C[C@H]1CC(=O)N(CCO)Cc1ccccc1	none (no result: D2 ag-1, Apoferritin bind, D2 PAM-1, D2 antagonist)
CS(=O)(=O)N1CCN(C(=O)CCc2ccccc2)CC1	none
COc1ccc(NS(=O)(=O)c2cccc(C(=O)NC3CCN(Cc4ccccc4)CC3)c2)cc1	none
O=S(=O)(NCc1cc(-c2ccccc2Cl)no1)c1ccc(Cl)cc1	none (no result: D2 ag-1, D2 PAM-1, D2 antagonist)
Cc1cc(F)ccc1Oc1cc(NN2CCCCC2)c([N+](=O)[O-])cc1[N+](=O)[O-]	D2 antagonist 30
COC(=O)c1ccc2c(c1O)C(=O)c1ccccc1C2=O	D2 PAM-2 107
Cc1ccc(NC(=O)C2CCCCC2)cc1C	D2 antagonist 36.2 (no result: Apoferritin bind)
CCN(CC)c1nc2nonc2nc1N(CC)CC	none
CCN(CC(=O)NC(c1ccccc1)c1ccccc1)Cc1nc2ccccc2c(=O)[nH]1	Apoferritin bind inconclusive, D2 antagonist 32
O=C(COc1cccc2cccnc12)Nc1ccccc1N1CCOCC1	D2 antagonist 30.2 (no result: D2 PAM-1)
COc1ccc(-n2nc(C(=O)N3CCN(c4ccc(F)cc4)CC3)c3ccccc3c2=O)c(OC)c1	D2 antagonist 34
CCCCSC(=O)Nc1ccccc1	Apoferritin bind 12.6µM
Cc1ccc(CC(SCc2ccccc2)C(=O)O)cc1C (configuration not stated)	none
CCOC(=O)c1[nH]c2ccccc2c1NC(=O)c1cc(OC)c(OC)c(OC)c1	none (no result: D2 ag-1, Apoferritin bind, D2 PAM-1, D2 antagonist)
Cc1ccc(S(=O)(=O)NC(N)=NCCc2ccc(Cl)cc2)cc1	none (no result: D2 ag-1, D2 PAM-1, D2 antagonist)
COc1cc(Br)c(CCNC(=O)c2ccco2)cc1OC	D2 antagonist 36
CCCc1cc(=O)oc2c3c(cc(OCC(=O)N[C@@H](C)C(=O)O)c12)OC(C)(C)CC3	D2 antagonist 32.9
O=C(Cc1ccccc1)Nc1ccc2c(c1)C(=O)N(CC1CCCO1)C2=O (configuration not stated)	none
O=C(Nc1ccccc1C(=O)O)c1cccc(NS(=O)(=O)c2ccc(Br)cc2)c1	D2 PAM-2 82 (no result: D2 ag-1, D2 PAM-1, D2 antagonist)
CCC(C)(C)NC(=O)C(c1cccn1C)N(Cc1ccccc1)C(=O)Cn1nnc2ccccc21 (configuration not stated)	none
CC(=O)Nc1cc[n+](C(C)C(=O)c2ccc(Br)cc2)cc1 (configuration not stated)	D2 antagonist 53.9
COC(=O)NCC(c1ccc2c(c1)OCO2)N1CCN(c2ccccc2)CC1 (configuration not stated)	none
CC(C)(C)c1cc(C(=O)NNC(=O)Nc2cccc(Cl)c2)n(Cc2ccccc2)n1	D2 antagonist 49.7
CC(C)c1nnc(NC(=O)C2CCCN2C(=O)Nc2ccccc2F)s1 (configuration not stated)	D2 antagonist 38.0
O=C(Nc1cnn(Cc2c(Cl)cccc2Cl)c1)C(c1ccccc1)c1ccccc1	D2 PAM-1 33
CC(=O)c1ccc(OCC(O)CN2CCN(S(=O)(=O)c3c(C)cc(C)cc3C)CC2)cc1 (configuration not stated)	none
COc1ccc(-n2c(=S)[nH]c3cc(C(=O)NCCCN4CCOCC4)ccc3c2=O)cc1	none
CCN(CC(=O)Nc1ccc(NC(C)=O)cc1)C(=O)/C=C/c1ccco1	none (no result: Apoferritin bind)
Cc1cc(NC(=S)NC(=O)c2ccccc2)ccc1-c1cc2ccccc2oc1=O	D2 antagonist 63
COc1ccc(-c2noc(CN(C(=O)c3ccoc3C)C(C)C)n2)cc1	none (no result: D2 PAM-1)
COc1ccc(OC)c(S(=O)(=O)N2CCN(CC(O)COc3ccccc3)CC2)c1 (configuration not stated)	D2 antagonist 48
COC(=O)c1ccccc1N(C)C(=O)C12CCC(C)(C(=O)O1)C2(C)C (configuration not stated)	none
COc1cccc(C(=O)NC2CC3CCC(C2)N3Cc2ccccc2)c1 (configuration not stated)	D2 antagonist 95.5
Oc1ccccc1N1CCN(CC(O)COC2CCCc3ccccc32)CC1 (configuration not stated)	D2 antagonist 40
COc1ccccc1C(=O)NNC(=O)c1ccc(O)cc1	none (no result: D2 ag-1, Apoferritin bind, D2 PAM-1, D2 antagonist)
CCOc1ccc2c(c1)c(C(C)=O)c(C)n2-c1ccccc1	D2 ag-1 39.8
CCOc1cc(CNCCc2ccc(S(N)(=O)=O)cc2)ccc1OCc1ccccc1	Apoferritin bind inconclusive, D2 PAM-1 41.4
CCOc1ccc2nc(NC(=O)C3=NNC(=O)CC3)sc2c1	none
CCOC(=O)/C(=C\c1ccc(OC)c(OC)c1)C(=O)c1cccnc1	D2 PAM-1 40
COc1ccc(-c2nc(N)n(S(=O)(=O)c3ccc(C)cc3)n2)cc1	none
COc1cccc2cc(-c3nnc(SCC(=O)Nc4ccc(NC(C)=O)cc4)n3C)oc12	none
COc1cccc(CC2(CO)CCN(Cc3ccc4cccc(F)c4n3)CC2)c1	D2 antagonist 61.6

Assay outcomes (PubChem BioAssay)
